The list is not random: actives were taken first. Their share in the collection is about 2.2%.
TMEM16A inh: blocks the mouse calcium-activated chloride channel TMEM16A; normalized B-score (activity score, 25-100; higher = stronger inhibition) at 10 µM; HEK293 TMEM16A/YFP iodide influx fluorescence, ionomycin; AID 588511; 310,000 compounds, 1.2% hits;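 active means ratio plate-corrected score three or more library SD toward inhibition, starting fluorescence score within five deviations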;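 further: score derived from kinetic fluorescence span divided by baseline fluorescence per well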
TLR4 MyD88 comp: inhibitors of human TLR4-MyD88 binding. O00206+Q99836. HeLa CL3-4 TLR4/MyD88 BLA complementation, FRET ratio. inhibition, % at 8.4 µM. 200,000 compounds, 0.18% hits. AID 861; in the data active means inhibition above about 25%;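 further: 0% = vehicle and 100% = reference inhibitor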
TLR9-MyD88 inh: blocks human TLR9 binding to MyD88. Q9NR96+Q99836. AID 504734. CHO BLA complementation TLR9-MyD88, CCF4 FRET ratio. inhibition, % at 4.98 µM. 340,000 compounds, 0.21% hits;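 active means inhibition above the mean over all tested compounds plus 3 SD, cut at about 21% in these data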;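 further: 0% = DMSO only wells and 100% = clavulanate BLA inhibitor control wells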
TMEM16A act: activates or potentiates the mouse TMEM16A chloride channel; Q8BHY3; HEK293 TMEM16A/YFP-H148Q/I152L, iodide quench fluorescence; stronger effect = lower value; B-score at 10 µM; 340,000 compounds, 0.3% hits; AID 623877;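 active means fluorescence-ratio B-score plate-corrected deviation score at least 3 library SD below zero, with starting fluorescence score within 5 deviations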;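 further: channel opened by trigger with iodide after compound preincubation; score built on the fluorescence ratio of max minus min over baseline; more negative score means more quench and so TMEM16A activation or potentiation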
GRK2 inh: blocks RNA aptamer binding to human GRK2 | inhibition of aptamer binding, % at 10 µM | P25098 | 330,000 compounds, 0.59% hits | AID 488847 | bead flow cytometry, FAM-aptamer displacement from GRK2;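 active means inhibition of aptamer binding above 40%, roughly 3 SD of noise, on plates passing a quality check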;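 further: median bead fluorescence of bound FAM aptamer so fluorescent compounds give negative values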
NOD2-RIPK2 inh: blocks binding of human NOD2 to RIPK2; O43353; CHO BLA complementation NOD2-RIPK2, CCF4 ratio; inhibition, % at 4.98 µM; 360,000 compounds, 0.38% hits; AID 624267; in the data active means inhibition above about 21%;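 further: 0% = vehicle only and 100% = reference blocker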
TMEM16A reconf: TMEM16A (mouse) chloride channel inhibition, re-confirmation. AID 652189. 2,300 compounds, 39% hits. inhibition, % at 10 µM. shares compounds with TMEM16A inh. HEK293 TMEM16A/YFP-H148Q, iodide quench fluorescence; ionomycin added to raise cell calcium;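 active means mean duplicate percent inhibition, scaled so buffer wells are 0 and the reference blocker 100, over three buffer SD above buffer mean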
TMEM16A Ca cntr: counter-screen for TMEM16A inhibitors: effect on calcium mobilization; shares compounds with TMEM16A inh; TMEM16A/YFP HEK293, Fluo4 calcium mobilization; calcium response (% of ionomycin), % at 10 µM; 2,300 compounds, 2% hits; AID 652231;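 active means duplicate-averaged calcium signal over 20% of the ionomycin maximum, relative to buffer baseline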;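 further: each well's signal is peak minus trough fluorescence divided by its pre-addition baseline; 0% = buffer wells and 100% = ionomycin wells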
YFP-HEK293 quench: counter-screen for TMEM16A inhibitors: effect in parental YFP-HEK293 cells. shares compounds with TMEM16A inh. iodide YFP quench, ionomycin. YFP ratio F(max-min)/F0 at 10 µM. 2,300 tested, under 10 active. AID 652233;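 active means yellow fluorescent protein signal ratio exceeding the buffer control mean by over 5 SD of those controls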;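 further: ratio is mean of duplicate wells from kinetic YFP trace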
ClC-1 rat inh: rat ClC-1 inhibition, TMEM16A specificity screen; shares compounds with TMEM16A inh; CHO ClC-1-YFP, iodide influx fluorescence quench; iodide control reads 0, buffer control 100; 2,300 tested, under 10 active; ratio percent, % at 10 µM;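 active means duplicate-mean ratio percent above the mean of iodide-only control wells, which defines zero, plus 5 of their SD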;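 further: higher percent means stronger block of ClC-1 iodide influx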
Starred values were filed as active, the others as inactive; i = inactive; · = no result shown.

SMILES | TMEM16A inh | TLR4 MyD88 comp | TLR9-MyD88 inh | TMEM16A act | GRK2 inh | NOD2-RIPK2 inh | TMEM16A reconf | TMEM16A Ca cntr | YFP-HEK293 quench | ClC-1 rat inh
COc1cc(-c2nnc(SCC(=O)NC3CCS(=O)(=O)C3)o2)cc(OC)c1OC (centres undefined) | i | 6 | -4 | i | 1 | -5 | · | · | · | ·
COc1ccc(C(=O)CSc2[nH]c(=O)cc(C(F)(F)F)c2C#N)cc1 | 25* | · | -1 | i | 1 | -7 | 22%* | i | -1 | -14
Cc1nn(CCC(=O)O)c2nc(-c3cccnc3)cc(C(F)(F)F)c12 | i | -1 | 6 | i | 1 | 8 | · | · | · | ·
COCCNC(=O)c1noc2c1CCc1cc(OC)ccc1-2 | i | 17 | -8 | i | 0 | -9 | · | · | · | ·
O=C(COc1c(Cl)cccc1Cl)Nc1ccccc1N1CCCC1 | 25* | · | 4 | i | 0 | -4 | i | i | -1.3 | -16
COc1cc(/C=C2\SC(=S)N(CC(=O)O)C2=O)ccc1OC(=O)c1ccco1 | i | · | -1 | -5.5* | 3 | -9 | i | i | -1.4 | -78
Fc1cccc(Cl)c1-c1nnc2ccc3ccccc3n12 | 25* | 2 | 2 | i | 1 | -9 | i | i | -0.9 | -10
O=C(CCSCCC(=O)NCc1ccco1)NCc1ccco1 | i | 18 | · | · | 2 | · | i | i | -0.98 | -11
O=C(Nc1ncc([N+](=O)[O-])s1)c1ccco1 | i | · | 0 | i | 2 | 0 | · | · | · | ·
O=C(/C=C/c1ccccc1Cl)NCc1ccco1 | 25* | -7 | -5 | i | 0 | 16 | i | i | -0.86 | -4
O=[N+]([O-])c1ccc(Cl)cc1P(=O)(O)c1cc(Cl)ccc1[N+](=O)[O-] | · | · | -6 | i | · | 12 | · | · | · | ·
CC(=O)N(/N=C1\Sc2ccccc2C1=O)c1cccc(C)c1 | i | -9 | -1 | i | 0 | -2 | i | i | -1.1 | -16
COc1ccccc1-n1c(=O)oc2ccc(Cl)cc2c1=O | 25* | 1 | 5 | i | 0 | 6 | 22%* | i | -1.1 | -10
N#CC1=C(N)N2C(=C(C#N)C1c1cccc(Br)c1)Nc1ccccc12 (centres undefined) | i | 5 | 5 | i | 6 | 9 | · | · | · | ·
Fc1ccc2nc(Nc3nc4c(F)cccc4s3)sc2c1 | 25* | -4 | 0 | i | 4 | -6 | 25%* | i | -0.89 | -13
Cc1ccc(S(=O)(=O)Nc2ccc3c4c(cccc24)CC3)c(C)c1 | i | -42 | 7 | i | 1 | 5 | · | · | · | ·
COc1ccc(C(=Cc2ccccc2[N+](=O)[O-])C(=O)O)cc1 | · | · | -9 | i | · | -6 | · | · | · | ·
COC(=O)[C@]12CCCCC=C1N(Cc1ccc3c(c1)OCO3)C(=O)[C@H](CC(=O)N1CCN(C(=O)C3CC3)CC1)C2 | · | · | · | · | · | 7 | · | · | · | ·
COc1ccccc1CC(Cc1nc2ccccc2[nH]1)c1nc2ccccc2[nH]1 (centres undefined) | i | 3 | 2 | i | 0 | -1 | · | · | · | ·
O=S1(=O)C[C@@H](N2CCC(Cc3ccccc3)CC2)[C@H](COCc2ccccc2)N1 | · | · | -1 | · | · | -3 | · | · | · | ·
CN(Cc1cn(Cc2ccc(Cl)cc2)nn1)C1CN(Cc2cn(Cc3ccc(Cl)cc3)nn2)S(=O)(=O)C1 (centres undefined) | · | · | · | · | · | -4 | · | · | · | ·
Fc1ccc2[nH]c3c(NCc4ccccc4)ncnc3c2c1 | 100* | · | -5 | i | 0 | 4 | 66%* | i | -1 | -26

Assay outcomes from PubChem BioAssay.
